# An excerpt weighted towards active compounds, which were near 2.3% of everything screened.
# Mcl-1 Bim block: human Bim-Mcl-1 interaction inhibition. AID 1009. Bead-based flow cytometry, Bim peptide-Mcl-1 binding. Q07820. inhibition, % at 10 µM. 0.1% of 190,000 active; in the data active = inhibition above about 40%
# Target sequence (Q07820 whole entry, looked up): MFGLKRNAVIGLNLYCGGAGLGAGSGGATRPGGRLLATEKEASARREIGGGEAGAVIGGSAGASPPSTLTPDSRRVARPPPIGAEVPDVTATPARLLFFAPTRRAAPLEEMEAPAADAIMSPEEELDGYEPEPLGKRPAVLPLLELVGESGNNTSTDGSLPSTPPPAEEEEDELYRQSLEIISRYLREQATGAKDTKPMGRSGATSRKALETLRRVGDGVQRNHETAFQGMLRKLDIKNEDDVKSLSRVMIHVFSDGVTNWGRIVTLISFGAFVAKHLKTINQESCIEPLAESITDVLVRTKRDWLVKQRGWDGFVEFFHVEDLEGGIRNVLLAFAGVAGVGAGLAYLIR
# MCL1 BIM primary: disrupts human MCL1 binding to BIM-BH3 peptide; Q07820; GST-MCL1 / FITC-Bim-BH3 fluorescence polarization; inhibition, % at 10.9 µM; 0.68% of 320,000 active;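 active = inhibition above the mean inhibition of all tested compounds plus 3 SD, set per campaign, cut at about 40% in these data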;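 also: higher means more loss of mP so more displacement of Bim peptide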
# Mcl1-Bid inh: disrupts binding of human Mcl-1 to Bid peptide. 0.97% of 220,000 active. inhibition, % at 21.7 µM. Q07820. TR-FRET Mcl-1/Bid-Dy647 peptide binding, 1536-well;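 active = compounds that cut the binding signal by more than half at the single screening dose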;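 also: His-tagged Mcl-1 with europium anti-His antibody binding Bid BH3 peptide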
# BCLXL inh: Bcl-xL (human) inhibition | Q07817 | GST-Bcl-xL / FITC-Bim BH3 peptide fluorescence polarization | inhibition, % at 10.9 µM | 0.7% of 320,000 active;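 active = inhibition above the mean of all tested compounds plus 3 SD, cutoff set per campaign, cut at about 30% in these data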;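 also: inhibitors lower millipolarization by displacing the labeled peptide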
# Target sequence (Q07817 whole entry, looked up): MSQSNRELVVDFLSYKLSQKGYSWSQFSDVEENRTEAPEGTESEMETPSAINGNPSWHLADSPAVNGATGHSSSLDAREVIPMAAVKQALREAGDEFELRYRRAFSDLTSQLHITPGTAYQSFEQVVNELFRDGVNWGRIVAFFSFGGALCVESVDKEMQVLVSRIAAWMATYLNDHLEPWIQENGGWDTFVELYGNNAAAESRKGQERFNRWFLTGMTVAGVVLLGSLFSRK
# GLD-1 RNA inh: GLD-1-TGE RNA interaction inhibition (C. elegans); inhibition, % at 5.96 µM; 0.44% of 320,000 active; Q17339; purified GLD-1 + fluorescein TGE RNA, fluorescence polarization;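 active = percent inhibition above a per-plate cutoff, the plate mean of test compounds plus 3 SD, cut at about 30% in these data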
# Mcl1-Noxa inh: disrupts binding of human Mcl-1 to Noxa peptide; Q07820; TR-FRET Mcl-1/Noxa peptide binding, 2 h; inhibition, % at 21.7 µM; 1.5% of 220,000 active;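 active = compounds that cut the protein-peptide binding signal by more than 50% relative to plate controls in a single-dose test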;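 also: His-tagged Mcl-1 with rhodamine Noxa BH3 peptide and terbium anti-His antibody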
# GLD1 RNA confirm: GLD-1 TGE RNA interaction inhibition, confirmation. 10% of 550 active. shares compounds with GLD-1 RNA inh. inhibition, % at 5.96 µM. AID 2459. GLD-1/FL-TGE RNA fluorescence polarization, biochemical;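 active = average inhibition across triplicates above the hit cutoff set in the primary screen, cut at about 32% in these data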
# A number is an active result; . = inactive; / = not tested or not shown.
SMILES,Mcl-1 Bim block,MCL1 BIM primary,Mcl1-Bid inh,BCLXL inh,GLD-1 RNA inh,Mcl1-Noxa inh,GLD1 RNA confirm
CC1CCc2c(sc3[nH]c(=S)n(C)c(=O)c23)C1 (stereo unspecified),/,.,/,.,.,/,/
Cc1ccc(C(=O)N(CC(C)C)c2c(N)n(Cc3ccccc3)c(=O)[nH]c2=O)o1,/,.,/,.,.,/,/
CCCn1c(C)cc(C(=O)CN2C(=O)c3cccc(N)c3C2=O)c1C,.,.,.,.,35,.,.
CN(C(=O)CSc1ncnc2sccc12)C1CCCCC1,/,.,/,.,.,/,/
Cc1nn2c(=O)c3c4c(sc3nc2n1-c1ccccc1)COC(C)(C)C4,/,.,.,.,.,.,/
COc1ccc2c(c1)OC[C@H]1[C@H]2N2C(=O)CN(Cc3ccc(C)cc3)C(=O)[C@@]2(C)[C@H]1c1ccccc1,/,.,/,.,.,/,/
COc1ccc(C(C)=O)cc1CC(=O)Nc1cccc(S(=O)(=O)N2CCOCC2)c1,/,.,/,.,.,/,/
Cc1cc2ccccc2n1CCNC(=O)c1ccc(Br)o1,.,48,.,34,36,.,.
O=C(COC(=O)c1ccc(Br)cc1)NCc1ccccc1,.,.,.,.,41,.,.
COc1ccc(NC(=O)COC(=O)Cn2cnc3ccccc3c2=O)c(OC)c1,/,.,/,.,.,/,/
O=C(NCC(=O)N(c1cccnc1)C(C(=O)NC1CCCCC1)c1ccccc1F)c1ccco1 (stereo unspecified),/,.,/,.,.,/,/
Cc1ccc(S(=O)(=O)N(C)Cc2ccc(C(=O)N/N=C3\CCCC(=O)C3)cc2)cc1,.,.,.,.,49,.,.
Cc1cc(NC(=O)c2ccco2)sc1C,/,.,/,.,.,/,/
Cc1ccc(NC(=O)CN2CCN(c3ccccn3)CC2)cc1S(=O)(=O)N(C)C,.,.,.,.,54,.,.
O=C1CCC/C(=N/NC(=O)c2ccc(CN3c4cccc5cccc(c45)S3(=O)=O)cc2)C1,.,.,.,.,40,.,.
COCCCN1CN(S(=O)(=O)c2ccc(Cl)cc2)c2nc3ccccc3nc21,.,.,.,.,34,.,.
Cc1cnc(NC(=O)Cc2ccc(S(=O)(=O)N3CCOCC3)s2)s1,/,/,/,/,48,/,.
CCCc1cc(=O)[nH]c(SCCc2ccccc2)n1,/,.,/,.,.,/,/
Cc1cc(Oc2ccc(=O)[nH]n2)nc(Cl)n1,/,.,.,40,35,.,.
O=C(CN1C(=O)NC2(CCCCC2)C1=O)Oc1ccc2c(C(F)(F)F)cc(=O)oc2c1,/,.,/,33,59,/,49
O=C(C(=O)N1CCN(c2ccccc2)CC1)c1cn(CC(=O)N2CCCCCC2)c2ccccc12,/,.,/,.,31,/,.
COC(=O)c1ccc(C(=O)N=c2sccn2C)cc1,/,.,/,.,.,/,/
COc1cc(CNC2CCCC2)cc(Cl)c1OCc1ccc(F)cc1,.,.,.,.,52,.,.
COc1ccc(C2=Nn3c(nnc3-c3ccccc3OC)SC2)cc1OC1CCOC1 (stereo unspecified),/,/,/,/,.,/,/
Cc1ccc(S(=O)(=O)N(C)Cc2ccc(C(=O)NN=C3C4CC5CC(C4)CC3C5)cc2)cc1,.,.,.,.,.,.,/
SMILES,Mcl-1 Bim block,MCL1 BIM primary,Mcl1-Bid inh,BCLXL inh,GLD-1 RNA inh,Mcl1-Noxa inh,GLD1 RNA confirm
Cc1cccc(OCc2nnc(SCC(=O)N(c3ccccc3)C3CCS(=O)(=O)C3)o2)c1 (stereo unspecified),/,.,/,.,.,/,/
COc1cccc(-c2cc(C(F)(F)F)nc(N3CCOCC3)n2)c1,.,.,.,.,.,.,/
CCN(CC)c1ccc(Nc2nc(-c3cccnc3)cs2)cc1,/,.,/,.,.,/,/
CC(=O)Nc1ccc2nc3ccccc3nc2c1,/,50,.,59,48,.,34
C=CCN1CN(S(=O)(=O)c2cccc(Cl)c2)c2nc3ccccc3nc21,/,.,/,34,45,/,.
COc1cc(/C=N\Nc2cc(=O)n(C)c(=O)n2C)ccc1O,.,.,.,.,39,.,.
CC(NC(=O)COC(=O)c1cc(=O)c2ccccc2o1)c1ccccc1 (stereo unspecified),/,/,/,/,.,/,/
CCc1ccccc1NC(=O)N[C@H](C(=O)O)C(C)CC (stereo partly specified),.,.,.,.,.,.,/
Cc1cc(C)c2[nH]c(C)c(CN3CCCCCC3)c(=O)c2c1,/,.,/,.,.,/,/
Cc1cc(NC(=O)/C=C/c2ccccc2Cl)n(-c2nc3ccccc3[nH]2)n1,.,.,66,.,34,.,.
Cc1cc(/C=C2\SC(=S)NC2=O)c(C)n1-c1ccccc1,/,.,.,.,.,.,/
CC1CCC(C(C)C)C(OC(=O)C2=C3c4ccccc4S(=O)(=O)N3CC2)C1 (stereo unspecified),.,.,.,.,49,.,.
CC1(C)CC(OC(=O)c2ccco2)CC(C)(C)N1O,.,.,.,43,35,.,.
Cc1ccc(C=C2C(=O)c3ccccc3C2=O)o1,.,.,.,.,.,.,/
Cc1ccc(OCCNC(=O)c2ccc(NC(=O)CC3SC(N4CCCC4)=NC3=O)cc2)cc1 (stereo unspecified),/,.,/,.,.,/,/
CS(=O)(=O)Nc1ccc(C(=O)NCCSCc2c(F)cccc2Cl)cc1,.,.,.,.,37,.,.
CCC1c2ccc(C)n2CCN1C(=O)Nc1ccccc1C(=O)OC (stereo unspecified),.,44,.,41,35,.,.
Cc1onc(-c2ccccc2)c1C(=O)OCC(=O)NCc1ccc(F)cc1,.,.,.,.,31,.,.
Cc1ccc(NC2=C(Cl)C(=O)OC2OC(=O)c2ccco2)c(C)c1 (stereo unspecified),.,.,.,.,.,.,/
COCCCn1c(=O)/c(=C\c2ccccc2OC(F)F)s/c1=C(/C#N)C(=O)NC(C)C,.,.,.,.,.,.,/
COc1ccc(CN2CC(=O)N3[C@H]4c5ccccc5OC[C@@H]4[C@H](c4ccccc4)[C@]3(C)C2=O)cc1,/,.,/,.,45,/,.
CCNc1ccc(S(=O)(=O)NCCN(C)C)cc1[N+](=O)[O-],.,.,.,.,.,.,/
CCCOc1ccc(C(=O)NCCC(=O)NCCCC(=O)OCC)cc1,.,.,.,.,.,/,/
O=c1cc(CO)oc(C(Nc2ccccn2)c2ccccc2F)c1O (stereo unspecified),/,.,/,.,.,/,/
CCN(CC)C(=O)Cn1c(=O)n(C)c2ccccc21,/,.,.,.,.,.,/
CCCC(=Nc1ccc(N)cc1)C1=C(O)C(C(=O)OC)C(C)(C)CC1=O (stereo unspecified),.,49,.,44,33,.,.
COc1ccc(-c2nc3ccccn3c2Cl)cc1,/,.,/,.,.,/,/
CN(C)Cc1cc(O)c(CN(C)C)cc1O,/,48,.,64,63,60,.
COc1ccc(CN2CC(=O)N3[C@H]4c5cc(C)ccc5OC[C@@H]4[C@H](c4ccccc4)[C@]3(C)C2=O)cc1,/,/,/,/,33,/,.

# Screening data deposited in PubChem BioAssay by several laboratories.
